Results: the supplement of paper PMC11732987, “Enantioselective OTUD7B fragment discovery through chemoproteomics screening and high-throughput optimisation” (Communications Chemistry, 2025)

Experiments:
Experiment in all cases: log2 ratio of Biotin-Ahx-Ub-VS probe labelling (fragment/DMSO); higher = less target engagement (more negative = stronger competition), active = hit call of the paper (q ≤ 0.05, log2 ratio ≤ -1)
Settings in all cases: compound concentration: 200 uM; treatment time: 3 h
USP34 = USP34 (UniProt Q70CQ2)
In short: (§1)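 Triplicate samples of HEK293T lysate, 495 µg each, received fragment at 200 µM or vehicle for 3 h, followed by Biotin-Ahx-Ub-VS (0.5 µM final) for 1 h. After NeutrAvidin enrichment of labelled DUBs and LysC/trypsin digestion, peptides were run by diaPASEF LC-MS/MS. The values are average log2 fragment/vehicle ratios from global-median-normalised Spectronaut label-free quantities, tested by unpaired t-test on proteins having ≥2 unique peptides.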

USP36 = molecular target: T1, USP36 (UniProt Q9P275)
T1 sequence (whole entry): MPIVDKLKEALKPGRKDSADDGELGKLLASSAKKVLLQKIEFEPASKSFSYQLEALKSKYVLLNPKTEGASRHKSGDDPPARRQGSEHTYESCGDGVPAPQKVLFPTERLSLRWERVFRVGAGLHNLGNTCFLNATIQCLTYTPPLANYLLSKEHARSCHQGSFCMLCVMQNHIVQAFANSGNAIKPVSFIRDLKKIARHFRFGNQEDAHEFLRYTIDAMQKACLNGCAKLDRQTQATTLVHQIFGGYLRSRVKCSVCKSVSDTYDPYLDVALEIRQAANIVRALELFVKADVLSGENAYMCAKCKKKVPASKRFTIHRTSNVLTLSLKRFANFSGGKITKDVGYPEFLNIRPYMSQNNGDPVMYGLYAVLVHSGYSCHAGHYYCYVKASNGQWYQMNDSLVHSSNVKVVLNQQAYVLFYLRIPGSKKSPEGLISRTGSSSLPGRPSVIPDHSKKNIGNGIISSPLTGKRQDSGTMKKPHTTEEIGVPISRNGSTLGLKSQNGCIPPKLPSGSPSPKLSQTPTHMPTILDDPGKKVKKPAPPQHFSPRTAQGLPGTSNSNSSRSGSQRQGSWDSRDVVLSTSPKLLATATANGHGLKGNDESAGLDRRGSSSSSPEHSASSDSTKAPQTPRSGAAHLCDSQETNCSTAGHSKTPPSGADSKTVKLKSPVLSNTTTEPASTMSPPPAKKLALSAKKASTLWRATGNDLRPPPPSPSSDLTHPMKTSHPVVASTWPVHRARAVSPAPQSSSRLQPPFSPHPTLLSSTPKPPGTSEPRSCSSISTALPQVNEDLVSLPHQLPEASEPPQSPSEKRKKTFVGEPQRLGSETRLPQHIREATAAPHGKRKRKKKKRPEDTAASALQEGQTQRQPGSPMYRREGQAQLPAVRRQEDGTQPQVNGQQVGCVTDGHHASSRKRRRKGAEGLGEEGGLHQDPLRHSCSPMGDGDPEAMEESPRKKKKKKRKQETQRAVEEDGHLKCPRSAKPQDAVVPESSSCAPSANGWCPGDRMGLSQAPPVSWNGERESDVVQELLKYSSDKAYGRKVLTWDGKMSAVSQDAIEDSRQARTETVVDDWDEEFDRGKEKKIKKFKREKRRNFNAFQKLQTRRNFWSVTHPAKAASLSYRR
In short: as §1

USP38 = molecular target: T2, USP38 (UniProt Q8NB14)
T2 sequence (whole entry): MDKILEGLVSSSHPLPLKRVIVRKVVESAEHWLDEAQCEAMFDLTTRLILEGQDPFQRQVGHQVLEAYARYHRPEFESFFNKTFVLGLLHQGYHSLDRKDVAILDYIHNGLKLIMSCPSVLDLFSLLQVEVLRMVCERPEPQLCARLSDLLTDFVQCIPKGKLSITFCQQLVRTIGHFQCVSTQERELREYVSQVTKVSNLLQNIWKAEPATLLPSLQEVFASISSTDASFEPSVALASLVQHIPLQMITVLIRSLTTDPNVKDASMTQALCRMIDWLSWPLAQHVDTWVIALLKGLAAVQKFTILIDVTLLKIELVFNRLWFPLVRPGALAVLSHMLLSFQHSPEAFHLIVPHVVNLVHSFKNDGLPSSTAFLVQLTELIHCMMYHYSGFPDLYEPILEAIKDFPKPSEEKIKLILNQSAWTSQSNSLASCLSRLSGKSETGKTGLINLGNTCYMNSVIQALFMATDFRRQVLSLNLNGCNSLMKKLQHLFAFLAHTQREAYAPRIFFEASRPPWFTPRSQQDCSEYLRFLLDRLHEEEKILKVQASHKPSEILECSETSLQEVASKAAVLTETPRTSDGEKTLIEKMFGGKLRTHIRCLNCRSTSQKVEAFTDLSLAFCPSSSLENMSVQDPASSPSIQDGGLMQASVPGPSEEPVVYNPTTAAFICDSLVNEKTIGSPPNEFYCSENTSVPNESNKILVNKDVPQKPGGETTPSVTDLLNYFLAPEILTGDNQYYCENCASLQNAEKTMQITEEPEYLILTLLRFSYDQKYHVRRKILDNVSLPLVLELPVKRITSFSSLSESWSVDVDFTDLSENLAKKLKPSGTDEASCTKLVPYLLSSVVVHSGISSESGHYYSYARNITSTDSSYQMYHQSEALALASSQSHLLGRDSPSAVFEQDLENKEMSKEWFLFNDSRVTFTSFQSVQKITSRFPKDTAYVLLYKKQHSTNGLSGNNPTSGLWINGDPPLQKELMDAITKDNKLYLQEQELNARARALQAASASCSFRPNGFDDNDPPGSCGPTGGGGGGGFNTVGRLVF
In short: as §1

USP39 = molecular target: T3, USP39 (UniProt Q53GS9)
T3 sequence (whole entry): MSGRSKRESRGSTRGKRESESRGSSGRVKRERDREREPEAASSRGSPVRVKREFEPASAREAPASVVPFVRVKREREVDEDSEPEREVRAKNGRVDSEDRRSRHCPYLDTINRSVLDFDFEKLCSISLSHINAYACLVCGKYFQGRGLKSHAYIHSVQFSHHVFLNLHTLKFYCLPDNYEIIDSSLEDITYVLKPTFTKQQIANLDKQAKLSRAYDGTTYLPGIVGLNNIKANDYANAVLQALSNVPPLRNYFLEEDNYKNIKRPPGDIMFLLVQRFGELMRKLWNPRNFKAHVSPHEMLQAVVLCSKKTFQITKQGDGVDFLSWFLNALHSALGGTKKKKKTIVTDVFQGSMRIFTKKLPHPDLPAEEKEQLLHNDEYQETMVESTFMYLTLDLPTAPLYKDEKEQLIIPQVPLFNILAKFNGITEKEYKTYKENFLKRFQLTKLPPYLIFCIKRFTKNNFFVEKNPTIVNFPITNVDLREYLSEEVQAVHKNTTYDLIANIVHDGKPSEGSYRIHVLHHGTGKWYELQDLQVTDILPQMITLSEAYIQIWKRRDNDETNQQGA
In short: as §1

USP4 = molecular target: T4, USP4 (UniProt Q13107)
T4 sequence (whole entry): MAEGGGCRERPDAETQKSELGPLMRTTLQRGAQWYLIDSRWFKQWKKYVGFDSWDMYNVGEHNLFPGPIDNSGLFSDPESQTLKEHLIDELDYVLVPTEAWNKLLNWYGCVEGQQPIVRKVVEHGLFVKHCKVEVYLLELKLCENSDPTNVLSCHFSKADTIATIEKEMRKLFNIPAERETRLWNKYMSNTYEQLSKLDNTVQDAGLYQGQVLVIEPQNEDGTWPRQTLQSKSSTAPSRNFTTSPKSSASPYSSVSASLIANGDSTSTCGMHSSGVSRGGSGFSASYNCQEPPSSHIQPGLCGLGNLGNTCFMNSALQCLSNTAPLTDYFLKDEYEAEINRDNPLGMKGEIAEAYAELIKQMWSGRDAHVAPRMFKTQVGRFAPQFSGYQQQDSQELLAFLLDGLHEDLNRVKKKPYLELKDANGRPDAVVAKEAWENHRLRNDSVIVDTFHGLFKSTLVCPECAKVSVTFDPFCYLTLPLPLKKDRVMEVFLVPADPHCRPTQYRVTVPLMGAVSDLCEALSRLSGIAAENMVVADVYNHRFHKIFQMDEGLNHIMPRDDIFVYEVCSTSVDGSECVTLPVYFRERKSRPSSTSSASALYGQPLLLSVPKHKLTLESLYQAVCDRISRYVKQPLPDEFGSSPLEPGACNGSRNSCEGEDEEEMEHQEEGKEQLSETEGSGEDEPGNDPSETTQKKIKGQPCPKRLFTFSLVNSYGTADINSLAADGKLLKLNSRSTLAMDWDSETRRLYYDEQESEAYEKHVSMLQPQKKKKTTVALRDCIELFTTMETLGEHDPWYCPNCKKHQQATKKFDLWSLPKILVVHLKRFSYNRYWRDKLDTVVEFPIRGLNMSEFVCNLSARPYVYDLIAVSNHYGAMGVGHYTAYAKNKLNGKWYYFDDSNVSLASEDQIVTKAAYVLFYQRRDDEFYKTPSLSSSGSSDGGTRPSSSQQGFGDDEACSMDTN
In short: as §1

Measured: log2 ratio of Biotin-Ahx-Ub-VS probe labelling

USP34, sequence (Q70CQ2 whole entry, the tested form may be a part): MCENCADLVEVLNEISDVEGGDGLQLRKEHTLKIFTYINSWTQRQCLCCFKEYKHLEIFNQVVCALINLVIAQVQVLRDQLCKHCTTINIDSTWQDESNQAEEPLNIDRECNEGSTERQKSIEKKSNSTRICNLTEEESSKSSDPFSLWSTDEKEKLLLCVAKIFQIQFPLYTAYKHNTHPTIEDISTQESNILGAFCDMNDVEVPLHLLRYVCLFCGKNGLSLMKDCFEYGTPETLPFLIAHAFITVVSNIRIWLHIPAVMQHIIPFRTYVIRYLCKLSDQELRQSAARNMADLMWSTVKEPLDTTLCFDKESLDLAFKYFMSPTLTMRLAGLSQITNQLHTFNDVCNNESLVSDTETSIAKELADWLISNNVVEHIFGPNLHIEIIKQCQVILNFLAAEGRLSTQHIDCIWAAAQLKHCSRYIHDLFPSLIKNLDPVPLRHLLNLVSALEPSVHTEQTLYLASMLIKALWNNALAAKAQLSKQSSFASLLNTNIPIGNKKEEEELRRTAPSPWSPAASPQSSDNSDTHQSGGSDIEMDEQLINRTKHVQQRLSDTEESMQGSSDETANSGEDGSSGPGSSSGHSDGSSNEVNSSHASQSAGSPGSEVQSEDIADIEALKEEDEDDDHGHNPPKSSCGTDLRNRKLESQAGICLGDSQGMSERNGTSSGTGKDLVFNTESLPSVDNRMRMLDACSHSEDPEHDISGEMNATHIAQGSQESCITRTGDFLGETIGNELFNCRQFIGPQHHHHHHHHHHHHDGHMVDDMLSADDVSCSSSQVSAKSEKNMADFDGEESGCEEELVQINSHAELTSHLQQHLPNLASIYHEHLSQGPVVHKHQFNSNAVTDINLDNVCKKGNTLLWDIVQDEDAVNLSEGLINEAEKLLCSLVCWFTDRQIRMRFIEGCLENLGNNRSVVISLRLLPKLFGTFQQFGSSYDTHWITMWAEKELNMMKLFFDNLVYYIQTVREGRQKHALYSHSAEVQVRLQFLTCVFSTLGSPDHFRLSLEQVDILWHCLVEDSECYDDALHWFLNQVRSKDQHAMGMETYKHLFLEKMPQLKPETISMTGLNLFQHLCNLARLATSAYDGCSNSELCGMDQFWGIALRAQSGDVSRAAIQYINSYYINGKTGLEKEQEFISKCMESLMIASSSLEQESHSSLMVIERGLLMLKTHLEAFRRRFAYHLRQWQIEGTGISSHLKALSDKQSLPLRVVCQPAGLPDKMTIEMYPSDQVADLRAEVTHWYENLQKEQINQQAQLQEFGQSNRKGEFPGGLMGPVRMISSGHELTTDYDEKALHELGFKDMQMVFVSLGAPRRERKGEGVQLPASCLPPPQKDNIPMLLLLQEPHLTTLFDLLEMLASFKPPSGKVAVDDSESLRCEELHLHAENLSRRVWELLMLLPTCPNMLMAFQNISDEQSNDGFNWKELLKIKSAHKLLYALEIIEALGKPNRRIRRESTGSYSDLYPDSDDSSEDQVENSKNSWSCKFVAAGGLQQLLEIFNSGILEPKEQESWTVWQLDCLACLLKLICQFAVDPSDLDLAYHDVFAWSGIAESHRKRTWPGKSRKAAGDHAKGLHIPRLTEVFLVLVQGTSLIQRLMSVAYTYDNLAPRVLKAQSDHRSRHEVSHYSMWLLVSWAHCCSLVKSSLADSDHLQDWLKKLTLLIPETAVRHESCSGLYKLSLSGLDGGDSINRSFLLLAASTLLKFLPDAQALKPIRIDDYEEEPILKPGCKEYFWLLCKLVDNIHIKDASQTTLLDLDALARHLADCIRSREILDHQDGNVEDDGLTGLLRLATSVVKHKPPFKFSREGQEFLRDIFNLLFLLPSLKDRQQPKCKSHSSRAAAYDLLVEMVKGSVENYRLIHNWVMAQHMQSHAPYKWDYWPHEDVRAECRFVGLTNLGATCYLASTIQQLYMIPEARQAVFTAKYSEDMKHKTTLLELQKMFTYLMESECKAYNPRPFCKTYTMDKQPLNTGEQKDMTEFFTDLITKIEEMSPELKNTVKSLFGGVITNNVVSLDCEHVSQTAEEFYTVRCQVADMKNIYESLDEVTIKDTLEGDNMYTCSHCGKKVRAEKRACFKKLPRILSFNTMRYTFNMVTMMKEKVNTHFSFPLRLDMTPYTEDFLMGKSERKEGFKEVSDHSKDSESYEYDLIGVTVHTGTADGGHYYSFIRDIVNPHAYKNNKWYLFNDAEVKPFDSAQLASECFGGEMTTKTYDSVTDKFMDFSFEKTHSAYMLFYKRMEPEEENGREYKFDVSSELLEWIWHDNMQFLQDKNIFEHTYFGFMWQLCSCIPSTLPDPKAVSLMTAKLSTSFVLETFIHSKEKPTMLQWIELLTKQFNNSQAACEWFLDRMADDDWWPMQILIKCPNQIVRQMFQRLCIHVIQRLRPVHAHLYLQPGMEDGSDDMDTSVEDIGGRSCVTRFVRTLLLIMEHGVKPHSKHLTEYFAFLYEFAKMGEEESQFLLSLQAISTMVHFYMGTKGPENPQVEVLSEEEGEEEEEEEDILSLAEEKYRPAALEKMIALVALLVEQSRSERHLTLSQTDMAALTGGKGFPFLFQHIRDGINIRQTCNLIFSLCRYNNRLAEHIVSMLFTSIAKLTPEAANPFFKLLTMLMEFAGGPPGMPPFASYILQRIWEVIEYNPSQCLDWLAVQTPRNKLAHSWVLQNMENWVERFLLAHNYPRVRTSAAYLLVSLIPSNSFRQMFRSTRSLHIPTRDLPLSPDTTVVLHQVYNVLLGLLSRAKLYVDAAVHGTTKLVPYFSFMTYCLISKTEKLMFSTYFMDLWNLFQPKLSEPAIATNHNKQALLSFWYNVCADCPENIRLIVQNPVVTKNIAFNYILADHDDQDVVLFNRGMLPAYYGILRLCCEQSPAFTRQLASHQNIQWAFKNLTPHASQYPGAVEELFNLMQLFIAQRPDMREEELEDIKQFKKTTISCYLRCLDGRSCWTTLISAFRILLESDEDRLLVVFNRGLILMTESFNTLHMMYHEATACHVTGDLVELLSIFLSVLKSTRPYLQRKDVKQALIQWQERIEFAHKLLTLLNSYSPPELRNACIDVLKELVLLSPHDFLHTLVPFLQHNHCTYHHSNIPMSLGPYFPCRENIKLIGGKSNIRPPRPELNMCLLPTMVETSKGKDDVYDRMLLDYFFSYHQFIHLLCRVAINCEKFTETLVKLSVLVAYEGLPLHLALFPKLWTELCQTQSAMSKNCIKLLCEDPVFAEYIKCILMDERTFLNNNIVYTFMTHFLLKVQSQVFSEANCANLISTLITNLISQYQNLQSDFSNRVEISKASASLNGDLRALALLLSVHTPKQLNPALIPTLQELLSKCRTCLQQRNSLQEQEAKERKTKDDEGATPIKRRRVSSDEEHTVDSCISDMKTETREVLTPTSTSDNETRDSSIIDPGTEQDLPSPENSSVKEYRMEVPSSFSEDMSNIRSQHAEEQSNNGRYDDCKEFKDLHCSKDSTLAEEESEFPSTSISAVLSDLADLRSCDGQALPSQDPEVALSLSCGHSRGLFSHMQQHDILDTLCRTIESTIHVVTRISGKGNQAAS

O=C(CCl)NCc1ccc(N2CCOCC2)nc1
inactive: USP34 -0.0991 | USP36 -0.161 | USP38 -0.0678 | USP39 -0.00187 | USP4 0.0133
